The text below walks through data of PubChem BioAssay (EPA / NIEHS).

For orientation: AC50 means the concentration at which the activity in the assay is half-maximal.

Structures are written as SMILES. Calls of active or inactive are those of the source. Rule for the calls: active = hit-call score of the fitted dose curve at least 0.9, where 1 is the maximum; inactive = score below 0.9.

Test [1] can be described thus: ATG_CRE_CIS: Attagene CIS-FACTORIAL HepG2 Assay for human cAMP Responsive Element (CRE) binding protein 3 (AID 2282926). The note with it: HepG2 CRE cis-reporter, Attagene multiplexed mRNA; actives raise or lower the signal. In outline: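 Capillary electrophoresis of 6-FAM-labelled, HpaI-digested PCR products quantified reporter transcripts. These came from HepG2 transiently transfected with cis-element reporters and exposed to test chemicals for 24 hours, with DMSO defining baseline activity.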

Test [2] deals with CCAAT/enhancer-binding protein beta (Homo sapiens) (UniProt P17676). The experiment in a line: ATG_C_EBP_CIS: Attagene CIS-FACTORIAL HepG2 Assay for human CCAAT/Enhancer Binding Protein (C/EBP) beta (AID 2282927). To be noted: HepG2 Attagene cis-factorial transcription factor reporter; actives raise or lower the signal. Summed up:
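Transiently transfected HepG2 (MRTU library, endogenous TF-driven promoters); 24 h dosing; total RNA → oligo(dT) RT → PCR → 6-FAM primer extension → HpaI digest → CE; fit bidirectionally vs DMSO.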

The nature of test [3]: ATG_CMV_CIS: Attagene CIS-FACTORIAL HepG2 Assay for human CMV (Internal Marker) (AID 2282928).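 Note: endpoint acts as a background internal control marker rather than a target.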 The note with it: HepG2 CMV promoter reporter, transcription factor profiling; actives raise or lower the signal. In outline:
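Fluorescence intensity of RT-PCR-derived reporter fragments, resolved by capillary electrophoresis, gives the signal. HepG2 liver cells bearing transfected cis-element reporters were treated 24 h; activity in either direction was fit relative to DMSO-treated controls.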

A short description of test [4]: ATG_DR4_LXR_CIS: Attagene CIS-FACTORIAL HepG2 Assay for human Liver X Receptor (LXR), DR4 submotif (AID 2282929). The note with it: HepG2 Attagene DR4 cis-reporter, mRNA transcription; actives raise or lower the signal. Summed up:
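Measures endogenous transcription factor activity via a DR4-driven reporter transcript in human HepG2 cells. Compounds incubated 24 h; mRNA quantified by RT-PCR and capillary electrophoresis, analysed as gain or loss of signal versus DMSO.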

The target in test [5] is Aryl hydrocarbon receptor (Homo sapiens) (UniProt P35869). Description: ATG_Ahr_CIS: Attagene CIS-FACTORIAL HepG2 Assay for human Aryl Hydrocarbon Receptor (Ahr) (AID 2282930). The note with it: HepG2 AhR cis-factorial reporter transcription; actives raise or lower the signal. In outline:
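Read-out: reporter mRNA quantified by RT-PCR with fluorescent primer extension and capillary electrophoresis. Human HepG2 liver cells carried transfected cis-promoter reporter units and were exposed to chemical for 24 h; gain or loss fitted relative to DMSO.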

Test [6] can be described thus: ATG_AP_1_CIS: Attagene CIS-FACTORIAL HepG2 Assay for human Activator Protein 1 (AP-1) (AID 2282931). To be noted: HepG2 Attagene cis-factorial AP-1 reporter mRNA; actives raise or lower the signal. In outline: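 Bidirectional concentration-response fitting against DMSO controls. Underlying signal: reporter mRNA from cis-promoter constructs in transiently transfected HepG2, measured after 24 h by RT-PCR and capillary electrophoresis.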

The nature of test [7]: ATG_AP_2_CIS: Attagene CIS-FACTORIAL HepG2 Assay for human Activator Protein 2 (AP-2) (AID 2282932). To be noted: HepG2 AP-2 cis-reporter, Attagene transcription factor profiling; actives raise or lower the signal. In outline:
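Read-out: fluorescent reporter mRNA via RT-PCR and capillary electrophoresis, 24 h post-dose in transiently transfected HepG2. Endogenous factors drive cis-promoter reporters; gain or loss of signal fitted bidirectionally against DMSO.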

Test [8] can be described thus: ATG_BRE_CIS: Attagene CIS-FACTORIAL HepG2 Assay for human Bone Morphogenetic Protein (BMP) Response Element (BRE) (AID 2282933). The note with it: HepG2 BMP response element reporter, Attagene transcription factor profiling; actives raise or lower the signal. In outline:
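Endogenous transcription factor activity at a BMP response element was monitored in transfected HepG2 cells 24 h after dosing. Fluorescent RT-PCR products were resolved by capillary electrophoresis, and activity was fitted in both directions versus DMSO.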

Test [9] deals with Transcription factor E2F1 (Homo sapiens) (UniProt Q01094). Description: ATG_E2F_CIS: Attagene CIS-FACTORIAL HepG2 Assay for human E2F Transcription Factor 1 (AID 2282935). To be noted: HepG2 Attagene cis-reporter, E2F reporter RNA transcripts; actives raise or lower the signal. In outline: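 Transient MRTU transfection of HepG2; 24 h compound exposure; RNA → oligo(dT) RT → PCR → FAM label → HpaI cut → CE fluorescence. Gain/loss of signal fit against DMSO.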
Chain of Transcription factor E2F1 (Homo sapiens) (Q01094 whole entry, looked up): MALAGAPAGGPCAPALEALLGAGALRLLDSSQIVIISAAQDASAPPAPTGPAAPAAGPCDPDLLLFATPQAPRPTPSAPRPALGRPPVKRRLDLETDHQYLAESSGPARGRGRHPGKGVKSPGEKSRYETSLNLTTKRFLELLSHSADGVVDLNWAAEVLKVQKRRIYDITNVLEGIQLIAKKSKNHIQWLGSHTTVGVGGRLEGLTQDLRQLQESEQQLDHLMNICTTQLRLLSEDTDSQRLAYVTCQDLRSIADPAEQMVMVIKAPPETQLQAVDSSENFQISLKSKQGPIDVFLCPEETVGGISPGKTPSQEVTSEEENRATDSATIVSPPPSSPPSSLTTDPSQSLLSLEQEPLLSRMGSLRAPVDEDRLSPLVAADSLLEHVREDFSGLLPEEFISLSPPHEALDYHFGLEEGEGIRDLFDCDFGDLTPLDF

Test [10] has as its target Retinoic acid receptor alpha (Homo sapiens) (UniProt P10276). Description: ATG_DR5_RAR_CIS: Attagene CIS-FACTORIAL HepG2 Assay for human Retinoic Acid Receptor Alpha (RARE), DR5 submotif (AID 2282934). To be noted: HepG2 Attagene cis-factorial RARE DR5 reporter, mRNA; actives raise or lower the signal. Summed up:
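Read-out: DR5-driven reporter transcript measured by RT-PCR, 6-FAM primer extension, HpaI digest and capillary electrophoresis. Human HepG2 liver cells carry transiently transfected cis-element reporter constructs; dosing lasts 24 h. Gain or loss of signal fitted against DMSO baseline.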

Chain of CCAAT/enhancer-binding protein beta (Homo sapiens) (P17676 whole entry, looked up): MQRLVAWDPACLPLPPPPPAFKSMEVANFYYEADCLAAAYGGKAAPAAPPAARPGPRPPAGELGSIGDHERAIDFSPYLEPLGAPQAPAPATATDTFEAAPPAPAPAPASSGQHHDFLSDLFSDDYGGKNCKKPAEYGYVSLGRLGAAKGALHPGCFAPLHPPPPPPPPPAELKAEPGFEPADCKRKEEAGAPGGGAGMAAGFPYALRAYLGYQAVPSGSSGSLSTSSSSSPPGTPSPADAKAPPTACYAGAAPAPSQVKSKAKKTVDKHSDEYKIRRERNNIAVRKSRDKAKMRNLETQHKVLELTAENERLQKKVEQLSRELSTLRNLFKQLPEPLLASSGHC
Chain of Aryl hydrocarbon receptor (Homo sapiens) (P35869 whole entry, looked up): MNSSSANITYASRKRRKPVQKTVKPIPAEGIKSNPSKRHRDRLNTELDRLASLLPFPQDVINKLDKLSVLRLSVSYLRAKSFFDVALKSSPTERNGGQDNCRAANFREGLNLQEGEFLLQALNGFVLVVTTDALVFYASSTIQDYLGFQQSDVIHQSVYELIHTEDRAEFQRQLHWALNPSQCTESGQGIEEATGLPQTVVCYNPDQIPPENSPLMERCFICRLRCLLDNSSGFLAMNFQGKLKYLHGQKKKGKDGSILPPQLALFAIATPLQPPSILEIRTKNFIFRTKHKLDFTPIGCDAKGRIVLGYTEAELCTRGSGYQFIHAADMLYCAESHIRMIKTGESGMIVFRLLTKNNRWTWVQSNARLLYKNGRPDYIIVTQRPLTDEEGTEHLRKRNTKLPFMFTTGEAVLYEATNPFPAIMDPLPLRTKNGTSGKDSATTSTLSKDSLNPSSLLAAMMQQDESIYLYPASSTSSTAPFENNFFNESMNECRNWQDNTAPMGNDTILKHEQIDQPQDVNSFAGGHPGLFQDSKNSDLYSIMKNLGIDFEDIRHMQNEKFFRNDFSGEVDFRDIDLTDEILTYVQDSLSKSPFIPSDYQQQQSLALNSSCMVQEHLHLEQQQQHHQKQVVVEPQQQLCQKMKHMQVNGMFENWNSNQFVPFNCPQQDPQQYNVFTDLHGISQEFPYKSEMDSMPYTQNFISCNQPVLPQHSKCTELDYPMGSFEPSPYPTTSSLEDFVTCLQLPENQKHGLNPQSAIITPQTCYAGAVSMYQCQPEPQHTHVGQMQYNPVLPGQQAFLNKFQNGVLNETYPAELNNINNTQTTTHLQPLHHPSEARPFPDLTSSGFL
Chain of Retinoic acid receptor alpha (Homo sapiens) (P10276 whole entry, looked up): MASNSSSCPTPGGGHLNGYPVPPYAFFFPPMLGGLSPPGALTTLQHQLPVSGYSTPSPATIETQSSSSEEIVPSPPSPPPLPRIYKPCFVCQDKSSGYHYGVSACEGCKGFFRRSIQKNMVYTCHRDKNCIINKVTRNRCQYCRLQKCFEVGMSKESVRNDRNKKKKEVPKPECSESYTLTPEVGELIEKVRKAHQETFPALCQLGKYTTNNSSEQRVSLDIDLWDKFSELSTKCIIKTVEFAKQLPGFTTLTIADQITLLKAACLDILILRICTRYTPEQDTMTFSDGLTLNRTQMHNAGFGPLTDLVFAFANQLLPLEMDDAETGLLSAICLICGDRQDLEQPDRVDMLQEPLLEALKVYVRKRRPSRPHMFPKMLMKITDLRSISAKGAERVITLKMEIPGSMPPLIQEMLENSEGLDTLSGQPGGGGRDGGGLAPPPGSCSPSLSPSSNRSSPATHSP

For the compound `N#Cc1ccc(CC(=NNC(=O)Nc2ccc(OC(F)(F)F)cc2)c2cccc(C(F)(F)F)c2)cc1`, the result in test [1], in test [2], in [3], in test [4], in test [6] and in test [7] was inactive. Also, the compound was classed as inactive in test [8] and in test [9]. Besides, in [5], the AC50 was 53.1 µM (active).

As for `O=S(=O)(O)c1ccc(O)c2ncccc12`, the compound was called inactive in test [1], in test [2], in [3], in [4], in test [6] and in test [7]. Moreover, the call in test [8] and in test [9] was inactive. Also, the AC50 in [5] was 37.5 µM (active).

For the compound `COCCCOc1ccnc(CS(=O)c2nc3ccccc3[nH]2)c1C` (stereo unspecified), the compound was called inactive in [1], in test [2], in test [3], in [4], in test [6] and in test [7]. For the same compound, the outcome in test [8] and in [9] was inactive. Also, the AC50 in [5] is 14.7 µM (active).

Turning to `O=C(O)c1cccc([N+](=O)[O-])c1`, the call in test [1], in [2], in [3], in test [4], in test [5] and in test [6] was inactive. The outcome in test [7], in test [8] and in test [9] was inactive.

Turning to `O=Nc1ccc(Nc2ccccc2)cc1`, the compound was classed as inactive in test [1], in [6], in test [7], in test [8] and in test [9]. In addition, the AC50 is 8.78 µM (active) in [2], 8.52 µM (active) in test [3], 25.3 µM (active) in test [4] and 33.4 µM (active) in test [5].

Turning to `CCCCCC(=O)OCCc1ccccc1`, the result in [1], in test [2], in test [3], in test [4], in test [5] and in [6] was inactive. Moreover, the compound was classed as inactive in test [7], in test [8] and in test [9].

Regarding `C=C(C)[C@@H]1CCC2=CC(=O)C[C@@H](C)[C@]2(C)C1`, the call in test [1], in [2], in test [3], in [5], in test [7] and in test [9] was inactive. In addition, the values for the AC50 in test [4], in [6] and in [8] were 177 µM (active), 53.4 µM (active) and 116 µM (active), respectively.

Consider `O=C(O)CCCCC1CCSS1` (stereo unspecified), for which the result in [1], in [2], in [3], in test [4], in test [5] and in [6] was inactive. Moreover, the call in [7], in test [8] and in test [9] was inactive.

`Clc1ccc(Cl)c(Cl)c1Cl`: the compound was called inactive in test [1], in test [2], in [3], in test [4], in [6] and in test [7]. Also, the compound was called inactive in test [8] and in [9]. Also, the concentration at half-maximal activity (AC50) in test [5] was 31.7 µM (active).

In the case of `CC(C)[C@@H]1CC[C@@H](C)CC1=O`, the compound was classed as inactive in test [1], in test [2], in test [3], in test [4], in test [5] and in test [6]. Moreover, the call in test [7], in test [8] and in test [9] was inactive.

`Cc1ccc(C(=O)O)o1`: the outcome in [1], in test [2], in test [3], in test [4], in test [5] and in test [6] was inactive. For the same compound, the outcome in [7], in test [8] and in test [9] was inactive.

Regarding `COc1cccc(OC)c1`, the result in test [1], in test [2], in test [3], in [4], in test [5] and in test [6] was inactive. Moreover, the result in test [7], in test [8] and in test [9] was inactive.

Consider `Nc1cc([N+](=O)[O-])ccc1O`, for which the compound was classed as inactive in [1], in [2], in test [3], in [4], in test [6] and in test [7]. For the same compound, the call in [8] and in test [9] was inactive. For the same compound, in test [5], the AC50 is 100 µM (active).

Take `CC1(C)[C@@H]2CC[C@@]1(C)[C@H](O)C2`: the compound was called inactive in [1], in test [2], in [3], in test [4], in test [5] and in [6]. The outcome in [7], in test [8] and in test [9] was inactive.

As for `Cc1c(N(C)C)c(=O)n(-c2ccccc2)n1C`, the call in test [1], in [2], in test [3], in [4], in [6] and in [7] was inactive. For the same compound, the result in test [8] and in test [9] was inactive. In test [5], the AC50 is 64.9 µM (active).

For `COc1ccc(Nc2ccccc2)c(C)c1`, the call in test [1], in test [2], in [5], in test [7] and in [9] was inactive. For the same compound, the AC50 is 100 µM (active) in [3], 46 µM (active) in test [4], 139 µM (active) in [6] and 149 µM (active) in [8].

`CC1=CCC2C(C1)C2(C)C` (stereo unspecified): the compound was called inactive in [1], in [2], in test [3], in test [4], in test [5] and in test [6]. Moreover, the compound was classed as inactive in test [8] and in test [9].

On to `CN(C)CCCN`, for which the compound was called inactive in [1], in test [2], in [3], in test [4], in test [5] and in [6]. Further, the compound was classed as inactive in [8] and in test [9].

Take `CC(C)(COC(=O)c1ccccc1)COC(=O)c1ccccc1`: the compound was classed as inactive in test [1], in test [2], in [3], in test [4], in test [5] and in test [6]. Also, the compound was classed as inactive in test [8] and in test [9].

In the case of `Nc1cc(Cl)c(O)c(Cl)c1`, the call in [1], in test [2], in [4], in test [5], in test [6] and in [8] was inactive. The result in test [9] was inactive. Further, the AC50 in [3] was 186 µM (active).

For `O=c1[nH]c(=O)n([C@H]2CCCO2)cc1F`, the compound was called inactive in test [1], in test [2], in test [3], in test [4], in test [5] and in test [6]. The compound was classed as inactive in test [8], in test [10] and in test [9].

As for `CCCCNC(=O)NS(=O)(=O)c1ccc(C)cc1`, the outcome in test [1], in test [2], in [3], in [4], in test [5] and in [6] was inactive. Further, the result in test [8] and in test [9] was inactive.

`CC1(C)[C@H]2CC[C@]1(C)[C@H](O)C2`: the call in [1], in test [2], in test [3], in test [4], in test [5] and in test [6] was inactive. Further, the call in test [8] and in test [9] was inactive.

On to `NC(=O)c1ccccc1Cl`, for which the AC50 in test [1] is 61.2 µM (active); in test [6], 27 µM (active). In addition, the outcome in test [2], in test [3], in test [4], in test [5], in [8] and in test [9] was inactive.

Take `CN1[C@@H]2CC(OC(=O)[C@H](CO)c3ccccc3)C[C@H]1[C@@H]1O[C@@H]12` (stereo partly specified): the result in test [1], in test [2], in test [3], in [4], in test [5] and in [6] was inactive. Besides, the call in [8] and in [9] was inactive.

On to `CCC(=O)OCc1ccccc1`, for which the compound was called inactive in test [1], in test [2], in [3], in test [4], in test [5] and in test [6]. The result in [8] and in test [9] was inactive.

On to `C#C[C@]1(O)CC[C@H]2[C@@H]3CCC4=Cc5oncc5C[C@]4(C)[C@H]3CC[C@@]21C`, for which the AC50 in test [1] was 41.2 µM (active); in [4], 14.5 µM (active); in [6] it was 26.2 µM (active); in test [9] it was 33.4 µM (active). For the same compound, the result in test [2], in test [3], in test [5] and in test [8] was inactive.

Turning to `CCCCOCCOCCOCCOCCO`, the compound was classed as inactive in test [1], in test [2], in test [3], in test [4], in test [5] and in test [6]. Further, the compound was classed as inactive in test [8] and in [9].
